# High-throughput results (PubChem)
# Hits are enriched below; roughly 1.8% of the tested compounds scored in any of these assays.
# VHR inh abs: DUSP3 (human) phosphatase inhibition; P51452; recombinant VHR phosphatase, pNPP absorbance; inhibition, % at 13.3 µM; 290,000 compounds, 0.52% hits; AID 1654; in the data active = inhibition above about 50%
# PrPC surface inh: inhibitors of human cell surface prion protein PrPC; inhibition, % at 13.8 µM; 370,000 compounds, 0.43% hits; TR-FRET read-out; P04156; in the data active = inhibition above about 24%; note: 0% = median of the test wells and 100% = reference compound wells
# BH1578 lux ind: induces V. cholerae light production without autoinducers | V. cholerae BH1578 lux reporter, luminescence, 6 h | activation, % at 18.7 µM | 350,000 compounds, 0.16% hits | AID 588436; in the data active = activation mostly above about 9.7%, no sharp cut-off
# CCHFV vOTU inh: CCHFV vOTU protease inhibition. 370,000 compounds, 0.55% hits. Pep-AMC fluorescence. AID 651958. inhibition, % at 11.5 µM; in the data active = inhibition above about 30%; note: 0% = vehicle wells with enzyme and 100% = no enzyme wells
# Yp Topo-I inh: inhibitors of Yersinia pestis topoisomerase I; activity, % at 10 µM; Y. pestis Topo-I cleavage product accumulation, plate reader; 360,000 compounds, 0.064% hits; in the data active = activity above about 50%, passing the limit was not always enough
# MazF activator: activators of E. coli MazEF toxin-antitoxin RNase | P0AE70 | FAM/BHQ RNA-DNA oligo cleavage fluorescence, 5 h | activation, % at 20 µM | 350,000 compounds, 0.32% hits; in the data active = activation above about 50%
# PrPC TRFRET cf: confirmation of inhibitors of cell surface human prion protein; shares compounds with PrPC surface inh; cell surface PrPC level, TR-FRET; inhibition, % at 13.8 µM; 1,500 compounds, 65% hits; in the data active = inhibition above about 25%
# LD9 cytotox: LD9 cell cytotoxicity, PrPc inhibitor counter-screen; inhibition, % at 13.8 µM; 1,500 compounds, 29% hits; LD9 cells cytotoxicity, luminescence viability; shares compounds with PrPC surface inh; in the data active = inhibition above about 9.5%
# Starred values were filed as active, the others as inactive; i = inactive; x = no result shown.
SMILES,VHR inh abs,PrPC surface inh,BH1578 lux ind,CCHFV vOTU inh,Yp Topo-I inh,MazF activator,PrPC TRFRET cf,LD9 cytotox
C/C(=N\N1CCN(C2c3ccccc3-c3ccccc32)CC1)c1cccnc1,20,-8,0,14,36,-3,x,x
CCOC(=O)[C@@]12CN(C(=O)OC(C)(C)C)CC=C1N(Cc1ccc(OC)cc1)C(=O)[C@H]2CC(=O)N1CCN(C(=O)C2CC2)CC1,x,4,x,8,x,x,x,x
Cc1cc2cc(CNC(=O)c3ccc(S(=O)(=O)N4CCCCC4)cc3)ccc2n1C,-30,39*,0,13,18,-15,21,-8
CCc1nc(SCC(=O)OC(C)C)c2ccccc2n1,-5,83*,0,4,-8,9,97*,-6
COc1cc(C(=O)Nc2scc(-c3ccc(C)cc3)c2C(=O)O)cc(OC)c1OC,4,60*,0,15,6,3,69*,-5
CCCCN1CN2Cc3ccc(C)cc3C2CS1(=O)=O (centres undefined),x,-7,x,-1,x,x,x,x
CCCCC1=CC2=C(c3ccco3)C(=O)C(C)(OC(=O)c3ccc(OC)cc3)C(=O)C2=CN1CCc1ccccn1 (centres undefined),4,26*,3,6,-1,-19,33*,-3
COc1ccc(CC(=O)NC(c2ccccc2)c2ccc(C)cc2)c(OC)c1 (centres undefined),0,30*,-7,12,48,1,28*,-9
Cc1ccc(S(=O)(=O)Nc2ccccc2N(C)S(=O)(=O)c2ccc(C)cc2)cc1,x,26*,1,4,24,2,18,9.7*
Cc1ccccc1-c1n[nH]c(=S)o1,20,63*,0,9,-6,0,72*,-3
CCOC(=O)c1cc(S(=O)(=O)Nc2ccc(F)cc2F)cn1C,18,6,0,8,5,-2,x,x
CCOP(=S)(OCC)Oc1ccc2c(C)c(Cl)c(=O)oc2c1,x,68*,0,4,-8,-19,37*,1
CSCCC(Nc1ncnc2ccc(Br)cc12)C(=O)O (centres undefined),-10,42*,i,-6,3,4,104*,-1
COc1ccc(C(N)c2csc(NC(=O)Nc3ccccc3C(C)(C)C)n2)cc1 (centres undefined),x,30*,i,4,7,x,7,-6
Cc1ccc2[nH]c(=O)c(CN(Cc3ccco3)C(=O)N3CCOCC3)cc2c1,30,6,0,7,3,-12,x,x
CCc1c(-c2ccccc2OC)ncn1Cc1cccc(-c2ccccc2)c1,x,23,x,12,x,x,x,x
N#Cc1cccc(C(c2nnnn2C2CCCC2)N2CCCCCC2)c1 (centres undefined),24,41*,i,17,0,-1,6,-1
CCn1c(/C=C/c2ccc(O)cc2)nc2ccccc2c1=O,8,-7,1,-3,-1,1,x,x
O=C(CN1C(=O)COc2ccccc21)NCC1CCCO1 (centres undefined),2,-2,0,0,4,6,x,x
CC(C)c1ccc(/C=C(\c2nc3ccccc3[nH]2)S(=O)(=O)c2ccccc2)cc1,-12,43*,i,-10,4,-5,44*,-7
CC(=O)Nc1ccc(-c2ccnc(-c3ccc(NC(C)=O)cc3)n2)cc1,11,58*,-1,16,-1,-2,56*,-5
COc1cc(OC)c(NC2=CC(=O)C(=O)c3ccccc32)cc1Cl,66,-2,i,16,-7,3,x,x
CC(C)(C)OC(=O)N(Cc1ccccc1)Cc1ccccc1OCc1ccc(NC(=O)C2CCC2)cc1,x,3,-2,22,20,-34,x,x
C=Cc1cc2c(cc1O)CCC1C2CCC2(C)C(O)CCC12 (centres undefined),x,29*,x,-5,3,10,11,-4
CCOC(=O)c1sc(NC(=O)Nc2ccccc2)cc1C,5,35*,0,10,-12,2,25*,22*
SMILES,VHR inh abs,PrPC surface inh,BH1578 lux ind,CCHFV vOTU inh,Yp Topo-I inh,MazF activator,PrPC TRFRET cf,LD9 cytotox
COc1ccccc1-c1n[nH]c(=S)n1-c1ccccc1,7,48*,1,6,0,5,61*,6
Cc1ccc(Cc2c(-c3ccco3)nc3c(C)cc(Br)cn23)cc1,x,37*,x,11,x,x,56*,-2
CC(C)c1ccccc1-n1c(SCC(=O)N2CCc3ccccc3C2)nc2ccccc2c1=O,6,34*,i,25,24,-5,36*,35*
CC(C)CNC(=O)C(=O)NCC1OCCCN1S(=O)(=O)c1ccc2c(c1)OCCO2 (centres undefined),5,-8,-2,-3,2,-1,x,x
O=C(NC(=S)Nc1cccc(NC(=O)c2ccccc2Cl)c1)c1cccs1,1,2,-2,-6,3,-5,x,x
COc1ccc(NC(=O)CCSc2ccc3ccccc3n2)cc1,5,56*,-1,2,12,-3,75*,-2
COc1cc(C(=O)Nc2ccc3c(c2)OCCO3)c(-n2cnnn2)cc1OC,19,3,i,-3,-4,-6,x,x
CCCC1CCC2(CCC(=O)N2CCOC)CC1 (centres undefined),x,0,x,2,x,x,x,x
N#CCC[C@@H]1CC[C@]2(CCCN(S(=O)(=O)C3CCCCC3)C2)O1,x,-4,x,-2,x,x,x,x
C=CCNc1nc(-c2ccccn2)nnc1-c1ccccc1,20,21,1,15,-1,2,x,x
CCOC(=O)CNC(=O)CSc1nc(-c2ccc(C)cc2)ns1,2,2,1,10,-6,-7,x,x
O=C(Nc1oc2ccccc2c(=O)c1-c1ccc2c(c1)OCO2)c1ccco1,x,33*,i,26,-4,-3,28*,3
COc1ccc2c(c1)c(/C=N/Nc1nc3ccccc3[nH]1)c(C)n2C,3,25*,0,9,-28,-11,6,27*
CC(=O)OC1C(=O)OCC23CCC4(C)OC4C2OC2CC(OC(=O)C=CC=CC(=O)OCCC1C)C3(C)C21CO1 (centres undefined),x,92*,i,5,6,5,98*,63*
C#CCCC[C@@H]1OC(=O)CNC(=O)C([C@@H](C)CC)NC(=O)[C@@H]2CCCN2C(=O)C([C@@H](C)CC)OC(=O)[C@H](Cc2ccccc2)N(C)C(=O)[C@H](C(C)C)NC(=O)C1(C)C (some centres undefined),x,5,x,23,x,x,x,x
CN1C(=O)c2cc(NC(=O)Nc3ccccc3)ccc2OC[C@H]2O[C@@H](CC(=O)N[C@H]3CCN(Cc4ccccc4)C3)CC[C@@H]21,x,0,x,-2,x,x,x,x
Brc1ccc2ncnc(NCc3ccco3)c2c1,14,26*,-3,-15,2,7,32*,13*
CC(=O)NC(c1ccc(Cl)cc1)c1ccc2cccnc2c1O (centres undefined),x,40*,i,-10,1,5,35*,33*
CCOCc1c(C(=O)Nc2ccc3nc(N4CCOCC4)sc3c2)oc2ccccc12,x,33*,6,15,37,7,16,6
NC(=NCCc1c[nH]c2ccccc12)NC(=O)OCc1ccccc1,x,4,x,-1,x,x,x,x
